Data as given in the supplement of paper PMC6555819.

How the values were obtained:
Assay in all cases: PBM binding z-score (relative to random genomic background probes); higher = stronger binding; sequences stand for … in GC…GCGATTGACAGCGTAGAATGAAGG
[1] = system: PPARg:RXRa DBDmut IVT, anti-RXR (DBD mutation: RXRa K156A/R161A, NR concentration 270 nM, RXRa partner concentration 90 nM)
Outline: (§1)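 Custom Agilent 4×180K protein-binding microarrays carried double-stranded probes, each with a 34-nt variable region. These regions held direct-repeat seeds, single-nucleotide variants, half-site ablations and random human genomic background sequences. Ligand-free nuclear receptor dimers were incubated on the arrays for 1 h, antibodies against each partner (one per run) detected binding, and scanned fluorescence was regression-normalized. Binding z-scores take the random background probes as reference.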

[2] = system: PPARg:RXRa IVT, anti-PPARg (NR concentration 270 nM, RXRa partner concentration 90 nM)
Outline: as §1

[3] = system: PPARg DBDmut:RXRa IVT, anti-PPARg (DBD mutation: PPARg1 K132A/R137A, NR concentration 270 nM, RXRa partner concentration 90 nM)
Outline: as §1

[4] = system: PPARg DBDmut IVT, anti-PPARg (DBD mutation: PPARg1 K132A/R137A, NR concentration 270 nM)
Outline: as §1

[5] = system: PPARg homodimer (NR concentration 180 nM)
Outline: as §1

[6] = system: PXR:RXRa (NR concentration 270 nM, RXRa partner concentration 90 nM)
Outline: as §1

[7] = system: PXR homodimer (NR concentration 270 nM)
Outline: as §1

[8] = system: RARa:RXR (NR concentration 270 nM, RXRa partner concentration 90 nM)
Outline: as §1

[9] = system: RARa homodimer (NR concentration 270 nM)
Outline: as §1

[10] = system: RARb:RXRa (NR concentration 270 nM, RXRa partner concentration 90 nM)
Outline: as §1

[11] = system: RARb homodimer (NR concentration 270 nM)
Outline: as §1

[12] = system: RARg:RXRa (NR concentration 270 nM, RXRa partner concentration 90 nM)
Outline: as §1

[13] = system: RARg homodimer (NR concentration 270 nM)
Outline: as §1

[14] = system: RXRa DBDmut IVT, anti-RXR (DBD mutation: RXRa K156A/R161A, NR concentration 90 nM)
Outline: as §1

[15] = system: RXRa homodimer (NR concentration 180 nM)
Outline: as §1

[16] = system: THRa:RXRa (NR concentration 90 nM, RXRa partner concentration 90 nM)
Outline: as §1

[17] = system: THRa homodimer (NR concentration 90 nM)
Outline: as §1

[18] = system: VDR:RXRa (NR concentration 270 nM, RXRa partner concentration 90 nM)
Outline: as §1

[19] = system: VDR homodimer (NR concentration 270 nM)
Outline: as §1

Sequence | PBM binding z-score [1] | PBM binding z-score [2] | PBM binding z-score [3] | PBM binding z-score [4] | PBM binding z-score [5] | PBM binding z-score [6] | PBM binding z-score [7] | PBM binding z-score [8] | PBM binding z-score [9] | PBM binding z-score [10] | PBM binding z-score [11] | PBM binding z-score [12] | PBM binding z-score [13] | PBM binding z-score [14] | PBM binding z-score [15] | PBM binding z-score [16] | PBM binding z-score [17] | PBM binding z-score [18] | PBM binding z-score [19]
CTCGAAAGGTCGGTTGAGGTGAGTACACGGATAA | 0.186 | 0.928 | 0.39 | -0.276 | 0.988 | 3.2 | 0.172 | 2.11 | -0.296 | 3.15 | 2.53 | 2.89 | 2.79 | 0.908 | 2.34 | 5.21 | 1.47 | 2.84 | 1.71
ATATGTAGGCTACATCCGGGTCATTCAGGCTATG | 5.71 | 5.66 | 1.96 | 1.11 | 0.66 | 2.34 | 1.04 | 2.51 | 0.115 | 1.27 | 2.14 | 1.7 | 1.22 | 0.518 | 1.95 | 2.91 | 2.14 | 2.92 | 2.15
ACAGACAGGTGAGTGAAGGTAACTAAGCTGGACG | 0.098 | 0.719 | -0.328 | -0.677 | -0.864 | -0.279 | -0.0557 | 0.0664 | 0.112 | 0.425 | 0.0814 | 0.264 | 0.483 | -0.523 | 0.122 | 1.38 | -0.413 | -0.372 | -0.429
TTTGCTAGGTCAGTTGGTCAGCTAACGAGCTGCC | 3.23 | 3.87 | -0.438 | -0.0692 | 0.648 | 0.0416 | -0.599 | 0.42 | -0.935 | 3.31 | 2.57 | 2.76 | 3.54 | 0.279 | 0.82 | 1.42 | 0.0567 | 0.134 | -0.505
TCACCAAGGTGAGCTGAGGTCGTTGATCCAACTC | 1.73 | 1.53 | -0.807 | -0.69 | 0.0757 | 5.13 | -0.0817 | 2.65 | -0.943 | 1.61 | 1.5 | 1 | 0.829 | 0.546 | 1.28 | 4.7 | 1.49 | 3.97 | 1.64
GCGACTGGGGCAAAGCATGTTACCATAAGGTTGG | 4.73 | 3.23 | -0.245 | -0.674 | 0.0632 | -0.48 | -0.713 | -0.255 | -1.06 | 0.551 | 0.192 | 0.235 | 0.278 | 0.0488 | 0.0784 | 0.269 | -0.43 | -0.497 | -0.625
ATATGTAGGTGATCGGGTCATTCAGTTTGCGCAT | 7.23 | 7.11 | 1.94 | 2.7 | 1.86 | 3.27 | 6.72 | 2.77 | 0.81 | 2.01 | 2.55 | 2.48 | 1.78 | 1.09 | 2.44 | 2.91 | 2.14 | 4.74 | 3.46
CACACAGGGTCAGCTAGGCCAGAGTAGGGACGGC | 0.553 | 2.09 | 0.463 | 0.562 | 2.14 | 2.06 | 0.13 | 3.32 | 0.53 | 4.09 | 3.23 | 4.52 | 4.78 | 1.76 | 4.03 | 3.04 | 0.987 | 3.8 | 2
TCATATAGGTAAATGCTAGGTGTAAGTCCGATCT | 3.8 | 1.94 | 0.286 | 1.15 | 0.2 | 0.655 | -0.0284 | 0.00446 | 1.01 | 0.377 | -0.036 | 0.43 | 0.124 | 1.47 | 0.608 | 0.0134 | 0.0913 | 0.772 | 0.144
GCTGCTAGGTCAGGTTGGTCAGCAAACGGGTACG | 2.74 | 2.2 | -0.864 | -0.495 | 0.7 | 0.33 | -0.684 | 0.7 | -0.687 | 3.25 | 2.84 | 2.72 | 3.54 | 0.377 | 1.03 | 1.92 | 0.409 | 0.616 | 0.182
TCTATTTGGTCAAAGGTCACACACTCGAAATGCG | 3.39 | 6.25 | 3.22 | 2.73 | 5.3 | 5.91 | 1.76 | 7.03 | 3.85 | 5.42 | 5.34 | 7.07 | 6.16 | 2.49 | 7.9 | 4.24 | 2.77 | 5.41 | 2.96
TAGCCTAGGTCATTTAGGGGCCAGTATAGAAAGC | 1.79 | 2.38 | 0.515 | -0.286 | 1.87 | 2.34 | -0.166 | 3.45 | -0.429 | 3.6 | 3.12 | 5.9 | 4.36 | 1.98 | 2.63 | 3.47 | 0.467 | 3.03 | 1.63
CAAACTAGGTCACGAAAGGTTAAAGTCGAATGAC | 8.39 | 9.07 | 2.59 | 1.97 | 3.32 | 5.8 | 0.579 | 5.4 | 1.18 | 5.01 | 4.85 | 6.19 | 6.18 | 1.95 | 5.5 | 4.67 | 1.78 | 5.27 | 1.8
TCGAGTAGGTTAAGGGCATTCAGAATGGCGTCGA | 2.73 | 2.37 | -0.645 | -1.04 | 0.261 | 0.999 | 0.373 | 0.821 | -0.417 | 2.03 | 1.47 | 1.08 | 1.23 | 0.693 | 1.18 | 2.16 | 0.794 | 0.959 | 1.14
AGTCAAAGTTCATCTAGGTAACGTTAGATATGCT | 1.25 | 3.81 | 1.67 | 1.07 | 2.67 | 5.32 | 7.67 | 4.08 | 0.982 | 5 | 3.74 | 5.6 | 6.39 | 4.62 | 4.96 | 2.94 | 0.114 | 5.11 | 5.6
